Source: PubChem (National Center for Advancing Translational Sciences (NCATS))
The list is not random: actives were taken first. Their share in the collection is about 10%.
hNpr1 antagonist: Natriuretic polypeptide receptor (hNpr1) antagonism - Primary qHTS. 76,000 tested, 1.6% active. HEK293 hNpr1 GloSensor cGMP, ANP-stimulated luminescence. Potency, µM (highest dose often 46.3 µM), for the others: top-dose activity change, negative = inhibition, hits mostly inhibitors. Atrial natriuretic peptide receptor 1 (Homo sapiens), P16066; calls by dose curve; further: nearly all actives have a fitted effect of over 60% in size
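Compound pre-incubated 30 min at room temperature on GloSensor-loaded HEK293 cells stably carrying hNpr1 and the pGS-40F cGMP biosensor. Stimulation uses hNppA at 0.1 nM final; luminescence is taken at baseline and 20 min post-agonist.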
HEK293 tox: Cytotoxic Profiling in HEK 293 Cell Line of Diverse Libraries Using Quantitative High-Throughput Screening. HEK 293 viability, ATP luminescence (CellTiter-Glo), 48-72 h. Potency, µM (highest dose often 115 µM), for inactives: at the top dose activity change, negative = cytotoxicity, usual class: inhibitors. 94,000 tested, 6.6% active. AID 1345083, 2018; further: nearly all actives have a fitted effect of over 60% in size
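ATP-coupled CellTiter-Glo luminescence served as viability read-out, recorded 10 min after reagent addition at room temperature. HEK 293 cells, 250 cells/well, had been incubated with pintool-transferred compound for 48 or 72 hr at 37 degree Celsius.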
GPT2 inhibitor: Primary qHTS assay for inhibitors of Glutamate pyruvate transaminase 2 (GPT2); Alanine aminotransferase 2 (Homo sapiens), Q8TD30; Recombinant GPT2, coupled pyruvate oxidase/HRP Amplex Red fluorescence; Potency, µM (doses to about 57.7 µM), without a hit: at the highest dose activity change, negative = inhibition, actives largely listed as inhibitors; 100,000 tested, 0.25% active; further: nearly all actives have a fitted effect of over 60% in size
Target sequence (Q8TD30 whole entry, looked up): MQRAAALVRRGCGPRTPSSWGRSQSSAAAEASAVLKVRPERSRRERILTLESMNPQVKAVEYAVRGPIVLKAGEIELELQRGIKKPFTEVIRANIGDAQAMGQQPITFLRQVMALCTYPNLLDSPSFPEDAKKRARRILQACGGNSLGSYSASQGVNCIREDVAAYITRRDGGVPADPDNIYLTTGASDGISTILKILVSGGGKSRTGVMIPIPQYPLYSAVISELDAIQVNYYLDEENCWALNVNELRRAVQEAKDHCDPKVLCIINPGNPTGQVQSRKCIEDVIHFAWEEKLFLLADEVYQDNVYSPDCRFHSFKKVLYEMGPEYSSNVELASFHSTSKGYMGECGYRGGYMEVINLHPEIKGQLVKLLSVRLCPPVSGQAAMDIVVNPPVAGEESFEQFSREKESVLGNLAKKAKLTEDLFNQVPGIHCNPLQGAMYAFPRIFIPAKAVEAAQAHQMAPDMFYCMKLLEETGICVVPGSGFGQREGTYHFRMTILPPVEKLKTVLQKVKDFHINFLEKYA
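Fluorescence read-out: pyruvate from GPT2 turnover coupled to pyruvate oxidase, HRP and Amplex Red (0.2mM ThPP, 0.2U/mL PO and HRP, 50uM Amplex final). Substrates 250uM a-KG, 2mM L-alanine; enzyme 10ng/uL; 30 min RT.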
Luciferase inh: Firefly luciferase inhibition profiling of diverse chemical library using quantitative high-throughput screening. purified P. pyralis luciferase, luminescence, biochemical. Potency, µM (series often up to 115 µM), hits mostly inhibitors. 76,000 tested, 2.5% active. AID 1347043, 2019; further: nearly all actives have a fitted effect of over 65% in size
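Biochemical qHTS: compound (6-point titration) added to 10uM D-luciferin plus 10uM ATP in Tris acetate pH 7.5 buffer with Mg, Tween-20 and BSA, then purified enzyme at 10nM; light output imaged.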
3T3 cytotox: Cytotoxic Profiling in NIH 3T3 Cell Line of Diverse Libraries Using Quantitative High-Throughput Screening. Potency, µM (highest dose often 96.7 µM), for inactives: at the top dose activity change, negative = cytotoxicity, usual class: inhibitors. NIH 3T3 viability, CellTiter-Glo ATP luminescence, 48-72 h. 94,000 tested, 4.3% active; further: nearly all actives have a fitted effect of over 55% in size
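Luminescent ATP readout (CellTiter-Glo, 10 min RT) after 48 or 72 hr compound exposure of NIH 3T3 cells seeded at 400 cells/well in 1536-well format; quantitative HTS.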
* hit, by the source's call; i = inactive; ? = inconclusive; nt = no result shown; ! = a repeat was not active; [ ] = another dose, or the depositor's remark. Unless noted, the call rests on the fitted dose curve; in most records, active means well fitted curve in the direction sought with a large enough effect; inconclusive means small, poorly fitted or top-dose-only effect, or another doubt; inactive means no such curve, though single readings can be large; an effect the other way counts as inactive or inconclusive. On the % scale 0 is the no-effect control and ±100 the full control effect; potency means the concentration at half of the fitted maximal effect.

SMILES | hNpr1 antagonist | HEK293 tox | GPT2 inhibitor | Luciferase inh | 3T3 cytotox
O=C(Cc1ccccc1)NCC1CN(Cc2ccncc2Cl)CC12CN(c1ccccc1)C2 (stereo not given) | 2% | ? | 2% | i | -24%
COc1ccc(Nc2ccnc(N3CCN(C(=O)c4ccc(F)cc4)CC3)n2)cc1 | nt | 22µM* | 0% | nt | 13µM*
COc1ccc2[nH]c3c(c2c1)CCNC31CCN(C(=O)c2ccc(C)nc2)CC1 | 1% | 79µM* | i | i | -11%
Cc1nnc([C@@H]2CC(F)(F)CN2)o1 | -6% | -15% | i | i | -7%
O=C(Cn1cccn1)NC1CC(=O)N(Cc2ccccc2C(F)(F)F)C1 (stereo not given) | 1% | -4% | -4% | i | -20%
CC1=C[C@@H](CN2C(=O)C(C)=C(C)C2=O)[C@H](C(C)C)C[C@H]1Cc1nc2ccc(C)cc2[nH]1 | ? | 22µM* | -43%[88.5 µM] | i | 28µM*
O=C(CCC1CCN(C(=O)CCc2c[nH]c3ccccc23)CC1)NCc1cccnc1 | 4% | i | i | i | i
CC1Oc2ccc(NC(=O)c3ccccc3Cl)cc2CN(Cc2ccc(F)cc2)C1=O (stereo not given) | -16% | 40µM* | -18% | i | ?
Cc1ccc(-n2cc(CN3CCCCC3C(N)=O)c(-c3cccc(C)c3)n2)cc1 (stereo not given) | 5% | 50µM* | i | ? | 79µM*
O=C(c1ccccn1)N1CCC(Cc2ccc(COc3ccncc3)cc2)CC1 | nt | ? | i | nt | 25µM*
COc1ccc(-c2cc(N3CCC(NC(=O)c4ccc5c(c4)OCO5)C3)n[nH]2)cc1 (stereo not given) | -7% | 79µM* | i | i | ?
O=C1NCc2ccccc2CC12CCN(Cc1ccc(Oc3ccccc3)cc1)C2 (stereo not given) | nt | ? | -5% | nt | 32µM*
Fc1ccccc1-c1noc(-c2ncn3c2COC(c2ccccc2Cl)C3)n1 (stereo not given) | -12% | ? | -1% | 16µM* | ?
O=C(C1CCCN1C(=O)c1ccccc1)N1CCC(c2ccccc2)CC1 (stereo not given) | nt | -29% | i | nt | -27%
CCc1cccc2c(C(CC(=O)NCCc3ccccc3)c3cccc4c3OCO4)c[nH]c12 (stereo not given) | -20% | 18µM* | -20% | ? | 18µM*
Cc1nn(C)c2c1C(c1ccc(C(F)(F)F)cc1)C(C#N)=C(N)O2 (stereo not given) | nt | nt | 15µM*! | nt | nt
CN(C)S(=O)(=O)N1CCCC1c1nncn1C1CCCC1 (stereo not given) | nt | -35% | 5% | nt | ?
COc1ccc(Nc2ccnc(N3CCCC(C(=O)N4CCC(Cc5ccccc5)CC4)C3)n2)cc1 (stereo not given) | nt | 20µM* | -17% | nt | 28µM*
CCCNC(=O)N1CCCC(c2nc(CCOc3ccc(F)cc3)no2)C1 (stereo not given) | nt | ? | 3% | nt | ?
O=C(COc1ccc(Cl)cc1)N1CCN(c2cc(-c3ccccc3)[nH]n2)CC1 | -27% | 89µM* | i | i | ?
Cc1nn(-c2ccc(C(C)C)cc2)c(C)c1[C@@H]1C=C[C@@H](NCc2ccccc2)C1 | -13%[70.6 µM] | 25µM* | 5%[88.5 µM] | 63µM* | 11µM*
O=C(Cc1ccc(F)cc1)N1CCC2(CC1)CC(=O)N(c1ccccc1)c1ccccc1O2 | -9% | 40µM* | i | i | 40µM*
Cc1cccc(C(=O)Nc2cccc(C3OC(=O)N(Cc4ccccc4)C3C(=O)N3CCOCC3)c2)c1 (stereo not given) | -12% | ? | -5% | ? | ?
COc1ccccc1-c1[nH]nc2ncc(-c3c(C)noc3C)nc12 | 2%[70.6 µM] | 89µM* | ? | i | ?
COc1ccc(F)cc1-c1ccc(CN2CCC(NC(=O)c3cccc(Cl)c3)C2)cc1 (stereo not given) | nt | 22µM* | nt | nt | 22µM*
SMILES | hNpr1 antagonist | HEK293 tox | GPT2 inhibitor | Luciferase inh | 3T3 cytotox
O=[S+]([O-])(Nc1nncs1)c1ccc2c(c1)OCCN(Cc1cncc(F)c1)C2 | -3%[70.6 µM] | -22%[172 µM] | 2%[88.5 µM] | i | 28µM*
COc1cccc(CN2CCCCCCNC(=O)[C@@H]3C[C@@H](C(=O)N4CCc5ccccc5C4)C[C@@H]32)c1 | -11% | ? | -5% | i | ?
CC1(c2ccccc2)N(Cc2cccnc2)C(=O)OC12CCN(C(=O)Cc1ccc(Cl)cc1)CC2 (stereo not given) | 4% | ? | -3% | i | ?
OCc1ccc(CN(Cc2ccc(CO)o2)C2(Cc3cc(-c4ccccc4)on3)COC2)o1 | 5% | -24% | i | i | -16%
O=C(c1cnccn1)N1CCc2nc(OCC3CC3)ccc2C1 | 4% | -7% | i | i | -24%
CN(C)CCNC(=O)C1(C)CN(Cc2ccccc2)Cc2ccc(Nc3ccccc3)nc21 (stereo not given) | 1% | 28µM* | -4% | i | 16µM*
C[C@H]1CCCN1C(=O)c1nnc(COc2cccc(C(F)(F)F)c2)n1-c1cccnc1 | 0%[70.6 µM] | ? | i | i | 100µM*
COc1ccc(-c2cc3[nH]ccc3c(C(=O)NCc3c(C)cc(C)[nH]c3=O)n2)cc1 | ? | ? | -3%[88.5 µM] | ? | ?
O=C(c1cnc2c(c1)N(C(=O)CCc1ccccc1)CCC2)N1CCN(Cc2ccccc2)CC1 | -1% | ? | i | i | -13%
Cn1nccc1-c1cc2c(ccn2C)c(C(=O)NCc2cccnc2)n1 | 3%[70.6 µM] | -27%[172 µM] | ? | i | 28µM*
CCc1noc([C@@H]2CC(F)(F)CN2C(=O)CCn2cccn2)n1 | -3% | -5% | i | i | -8%
O=C(Cc1c[nH]c2ncc(-c3ccoc3)cc12)N1CCOCC1 | -12%[70.6 µM] | ? | i | i | ?
O=c1n(-c2ccc(C(F)(F)F)cc2)nc2n1CCN(Cc1ccccc1)C2 | 1% | 7.9µM*! | 0% | i | ?
CC1(COc2ccccc2)COc2ccc(C(=O)NCCOc3ccccc3)cc2N1 (stereo not given) | ? | 79µM* | -17%[88.5 µM] | i | ?
Clc1cccc(-c2cnc([C@@H]3COCCN3Cc3ncc[nH]3)[nH]2)c1 | 1%[70.6 µM] | -10%[172 µM] | -9%[88.5 µM] | i | -1%[138 µM]
